# Laboratory results published in PubChem BioAssay (Tox21).
# Results filed as inconclusive are left out. A number with no mark means an inactive call. The source made the active and inactive calls. The call rests on the fitted dose curve; in most records, active means well fitted inhibition curve with a large enough effect in the repeat runs; inconclusive means weak or mixed curves, or effect the other way; inactive means no such curve, though single readings can be large or run the other way.
# Target: Androgen receptor (Homo sapiens) (UniProt P10275)
# Sequence (P10275 whole entry, looked up): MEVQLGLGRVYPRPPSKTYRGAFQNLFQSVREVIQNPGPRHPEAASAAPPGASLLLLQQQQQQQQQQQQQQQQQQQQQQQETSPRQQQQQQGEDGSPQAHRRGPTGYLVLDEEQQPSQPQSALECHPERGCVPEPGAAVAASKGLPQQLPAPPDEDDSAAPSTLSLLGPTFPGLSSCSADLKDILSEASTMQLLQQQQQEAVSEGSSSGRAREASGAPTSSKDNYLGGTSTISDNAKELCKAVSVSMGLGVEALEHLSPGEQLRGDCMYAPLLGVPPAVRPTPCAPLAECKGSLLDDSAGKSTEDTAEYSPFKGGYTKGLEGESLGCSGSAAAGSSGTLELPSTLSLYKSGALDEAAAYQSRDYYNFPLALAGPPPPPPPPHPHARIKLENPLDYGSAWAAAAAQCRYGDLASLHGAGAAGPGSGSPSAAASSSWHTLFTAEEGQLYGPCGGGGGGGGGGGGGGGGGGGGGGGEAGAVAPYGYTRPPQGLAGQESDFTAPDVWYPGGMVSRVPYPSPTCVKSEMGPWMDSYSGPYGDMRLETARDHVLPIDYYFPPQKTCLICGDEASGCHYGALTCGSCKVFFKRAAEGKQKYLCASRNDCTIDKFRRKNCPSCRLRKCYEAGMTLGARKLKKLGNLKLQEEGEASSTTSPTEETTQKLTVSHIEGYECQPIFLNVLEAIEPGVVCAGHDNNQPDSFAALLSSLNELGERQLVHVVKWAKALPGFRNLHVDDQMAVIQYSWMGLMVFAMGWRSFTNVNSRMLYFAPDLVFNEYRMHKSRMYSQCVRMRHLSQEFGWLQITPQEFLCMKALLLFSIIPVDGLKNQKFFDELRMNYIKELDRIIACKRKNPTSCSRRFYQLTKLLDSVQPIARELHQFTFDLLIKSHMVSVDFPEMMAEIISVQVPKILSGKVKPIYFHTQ
# Assay: qHTS assay to identify small molecule antagonists of the androgen receptor (AR) signaling pathway using the MDA cell line (AID 743042; further: nearly all actives have a fitted effect of over 55% in size)
# Settings: MDA-kb2 AR-luc, MMTV luciferase, R1881 antagonist, 16 h; series mostly up to 70.3 µM; activity change, negative = inhibition: at the top concentration
# Source text: U.S. Tox21 Program National Center for Advancing Translational Sciences [NCATS] NIH Chemical Genomics Center [NCGC] U.S. Environmental Protection Agency [EPA] National Institutes of Environmental Health Sciences [NIEHS] National Toxicology Program [NTP] U.S. Food and Drug Administration [FDA] Tox21 Assay Overview: Androgen receptor (AR), a nuclear hormone receptor, plays a critical role in AR-dependent prostate cancer and other androgen related diseases. Endocrine disrupting chemicals (EDCs) and their interactions with steroid hormone receptors like AR may cause disruption of normal endocrine function as well as interfere with metabolic homeostasis, reproduction, developmental and behavioral functions. To identify the compounds that inhibit AR signaling, MDA-kb2 AR-luc cell line (from ATCC, deposited by Wilson et al.) was used to screen the Tox21 10K compound library. MDA-kb2 AR-luc cell line is human breast carcinoma cell line that was stably transfected with a luciferase reporter gene under control of the MMTV promoter containing response elements for both androgen receptor (AR) and glucocorticoid receptor (GR).
# Tox21 Assay Protocol Summary: MDA-kb2 cells were dispensed at 3,000 cells/4 uL/well of culture medium into white wall/solid-bottom 1536-well plates using a Multidrop Combi (ThermoFisher Scientific, Waltham, MA) dispenser. After the assay plates were incubated at a 37C and 0% CO2 for 5 hr, 23 nL of compounds dissolved in DMSO, positive controls or DMSO only was transferred to the assay plate by a Pintool station (Kalypsys, San Diego, CA), followed by addition of 1 uL of agonist (R1881) in culture medium using a Bioraptr Flying Reagent Dispenser (FRD) workstation (Beckman Coulter, Indianapolis, IN, USA). The plates were incubated at a 37C and 0% CO2 for 16 h. After 15.5 h incubation, 1uL of CellTiter-Fluor reagent (Promega, Madison, WI) was added using a Bioraptr FRD to each plate for measuring cytotoxicity. The fluorescence intensity was quantified on a ViewLux plate reader (PerkinElmer, Shelton, CT) following 30 min incubation at 37C and 0% CO2. For measuring luciferase reporter gene activity, 4 uL of ONE-Glo reagent (Promega) was added to each plate using a Bioraptr FRD and luminescence was quantified on a ViewLux (PerkinElmer) plate reader after 30 min incubation at room temperature.
# On the % scale 0 is the no-effect control and ±100 the full control effect; potency means the concentration at half of the fitted maximal effect.
SMILES,"activity change, negative = inhibition",Potency
CCOC(=O)NC(C)(C)Cc1ccc(Cl)cc1,0.447%,
COC(=O)c1ccc(CBr)cc1,51.8% [at 95 µM],
O=C/C=C/c1ccco1,3.76%,
OP(O)c1ccccc1,-15.3% [at 95 µM],
CCCOc1nn(C(=O)NS(=O)(=O)c2ccccc2C(=O)OC)c(=O)n1C,4.29%,
N[C@@H]1C[C@H]1c1ccccc1,4.64%,
CCSC(=O)Cl,2.27% [at 95 µM],
O=C(Cl)/C=C/C(=O)Cl,6% [at 95 µM],
O=S1(=O)OCCO1,8.55% [at 95 µM],
C[N+]1(C)CCCCC1,0.831%,
CN(C)C(=O)Oc1cc(OC(=O)N(C)C)cc(C(O)CNC(C)(C)C)c1 (configuration not stated),1.56% [at 32.5 µM],
COP(=O)(O)OC,16.7% [at 95 µM],
CC(C)N(Cc1ccccc1)C(=O)C(C)(C)C,-0.244%,
Cc1ccc(S(=O)(=O)N[C@@H](CCCCN)C(=O)CCl)cc1,,23.7 µM (active)
Clc1ccc(C(Cl)(Cl)Cl)cn1,7.39%,
[O-][Br+2]([O-])O,23.3%,
COc1ccc(C=O)cc1O,-9.03% [at 95 µM],
CCC1(c2ccccc2)CCC(=O)NC1=O (configuration not stated),-6.01%,
C[C@H]1CCCC(=O)CCC/C=C/c2cc(O)cc(O)c2C(=O)O1,,52.5 µM (active)

SMILES,"activity change, negative = inhibition",Potency
CCN[C@@H](C)Cc1ccccc1,9.14% [at 95 µM],
CCOC(=O)CC(SP(=S)(OC)OC)C(=O)OCC (configuration not stated),,inactive
CNC(=O)NC(O)C(Cl)(Cl)Cl (configuration not stated),-0.36%,
CCNc1nc(Cl)nc(NC(C)(C)C)n1,10.8%,
CCC(C)(C#N)N=NC(C)(C#N)CC (configuration not stated),10.5%,
CC[C@H](N)c1ccccc1,0.26%,
CCOP(=S)(OCC)SCCl,-7.33%,
Nc1c(Cl)c(F)nc(OCC(=O)O)c1Cl,1.95%,
Clc1cc2c(cc1Cl)Oc1cc(Cl)c(Cl)cc1O2,-2.57% [at 0.341 µM],
C[C@H](N)C(=O)c1ccccc1,,inactive
CCC1(c2ccccc2)C(=O)N(COC)C(=O)N(COC)C1=O,18%,
CCN(CC)C1CCCCC1,-5.27%,
CNC(=O)Oc1ccccc1C(C)C,8.95%,
BrCc1ccc(Br)cc1,-0.805%,
CCOC1Oc2ccc(OS(C)(=O)=O)cc2C1(C)C (configuration not stated),,60.6 µM (active)
C[C@H](CN1CCOCC1)C(C(=O)N1CCCC1)(c1ccccc1)c1ccccc1,6.51% [at 95 µM],
COc1cccc([C@@]2(O)CCCC[C@@H]2CN(C)C)c1,-5.33%,
CNC(=O)O/N=C(/CSC)C(C)(C)C,5.64%,
